# Data from article PMC12701074.
# Tests used:
# Histone H2B type 1-L = Histone H2B type 1-L (UniProt Q99880); test: cross-linking mass spectrometry
# DNA topoisomerase 1 = DNA topoisomerase 1 (UniProt P11387); test: cross-link between two proteins; cross-linking mass spectrometry
# [1] = biological target: Large ribosomal subunit protein eL36 (UniProt Q9Y3U8); test: as above
# [2] = biological target: Probable ATP-dependent RNA helicase DDX5 (UniProt P17844); test: as above
# [3] = biological target: Small ribosomal subunit protein uS17 (UniProt P62280); test: as above
# Histone H2B type 1-B = Histone H2B type 1-B (UniProt P33778); test: as above
# Histone H4 = Histone H4 (UniProt P62805); test: as above
# [4] = biological target: Large ribosomal subunit protein eL24 (UniProt P83731); test: as above
# [5] = biological target: Large ribosomal subunit protein uL18 (UniProt P46777); test: as above
# [6] = biological target: Large ribosomal subunit protein uL2 (UniProt P62917); test: as above
# [7] = biological target: Small ribosomal subunit protein uS12 (UniProt P62266); test: as above
# [8] = biological target: Peptidyl-prolyl cis-trans isomerase A-like 4A (UniProt Q9Y536); test: as above
# Chain of Peptidyl-prolyl cis-trans isomerase A-like 4A (Q9Y536 whole entry): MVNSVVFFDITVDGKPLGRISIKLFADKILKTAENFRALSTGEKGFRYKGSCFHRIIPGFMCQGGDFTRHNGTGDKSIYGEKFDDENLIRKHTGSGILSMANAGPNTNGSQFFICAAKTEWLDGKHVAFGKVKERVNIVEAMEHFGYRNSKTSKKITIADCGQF
# [9] = biological target: Small ribosomal subunit protein eS6 (UniProt P62753); test: as above
# [10] = biological target: Small ribosomal subunit protein uS9 (UniProt P62249); test: as above
# Chain of Probable ATP-dependent RNA helicase DDX5 (P17844 whole entry): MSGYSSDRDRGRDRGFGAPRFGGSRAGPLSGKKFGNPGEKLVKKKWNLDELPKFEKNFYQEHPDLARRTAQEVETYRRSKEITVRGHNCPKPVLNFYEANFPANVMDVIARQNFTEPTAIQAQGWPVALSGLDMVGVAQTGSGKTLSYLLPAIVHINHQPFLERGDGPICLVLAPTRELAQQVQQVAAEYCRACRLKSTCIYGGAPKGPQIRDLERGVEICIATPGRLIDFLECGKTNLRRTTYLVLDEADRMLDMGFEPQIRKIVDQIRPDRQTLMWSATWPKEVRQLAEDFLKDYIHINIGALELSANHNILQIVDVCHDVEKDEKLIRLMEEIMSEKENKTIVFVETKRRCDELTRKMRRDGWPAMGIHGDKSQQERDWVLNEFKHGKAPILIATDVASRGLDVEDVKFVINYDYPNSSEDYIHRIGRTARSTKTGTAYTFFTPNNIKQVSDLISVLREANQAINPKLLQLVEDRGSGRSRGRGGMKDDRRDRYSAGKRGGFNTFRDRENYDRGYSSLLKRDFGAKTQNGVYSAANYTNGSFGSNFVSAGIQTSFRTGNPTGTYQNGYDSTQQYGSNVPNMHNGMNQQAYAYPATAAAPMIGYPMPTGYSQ
# Chain of DNA topoisomerase 1 (P11387 whole entry): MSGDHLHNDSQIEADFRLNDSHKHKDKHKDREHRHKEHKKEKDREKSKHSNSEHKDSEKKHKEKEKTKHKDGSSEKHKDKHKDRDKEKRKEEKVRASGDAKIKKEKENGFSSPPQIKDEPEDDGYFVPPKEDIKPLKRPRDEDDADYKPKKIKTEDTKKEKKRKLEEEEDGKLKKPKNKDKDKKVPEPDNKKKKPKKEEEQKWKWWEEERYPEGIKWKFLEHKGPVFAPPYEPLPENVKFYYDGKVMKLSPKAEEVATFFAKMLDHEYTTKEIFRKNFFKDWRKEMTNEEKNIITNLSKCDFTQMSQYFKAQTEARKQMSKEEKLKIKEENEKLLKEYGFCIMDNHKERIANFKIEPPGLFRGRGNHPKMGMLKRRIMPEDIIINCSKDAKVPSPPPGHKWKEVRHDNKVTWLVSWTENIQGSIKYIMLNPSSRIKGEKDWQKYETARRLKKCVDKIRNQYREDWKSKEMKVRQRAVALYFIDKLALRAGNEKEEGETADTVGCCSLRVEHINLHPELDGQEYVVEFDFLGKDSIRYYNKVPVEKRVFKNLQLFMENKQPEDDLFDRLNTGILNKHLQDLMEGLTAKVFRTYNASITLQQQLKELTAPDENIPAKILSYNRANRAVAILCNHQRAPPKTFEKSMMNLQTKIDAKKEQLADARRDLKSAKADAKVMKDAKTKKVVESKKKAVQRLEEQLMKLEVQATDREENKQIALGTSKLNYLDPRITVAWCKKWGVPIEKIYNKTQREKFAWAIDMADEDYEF
substance,measurement,setting,value
"Actin, cytoplasmic 1, P60709",listed as a hit,Histone H2B type 1-L,yes
"Histone H1.4, P10412",listed as a hit,DNA topoisomerase 1,yes
same,listed as a hit,[1],yes
same,listed as a hit,[2],yes
same,listed as a hit,[3],yes
"Large ribosomal subunit protein uL22, P18621",listed as a hit,Histone H2B type 1-B,yes
"Large ribosomal subunit protein eL33, P18077",listed as a hit,Histone H2B type 1-B,yes
"Small ribosomal subunit protein uS5, P15880",listed as a hit,Histone H4,yes
"Small ribosomal subunit protein eS1, P61247",listed as a hit,Histone H4,yes
"Histone H4, P62805",listed as a hit,[4],yes
"Histone H2B type 1-B, P33778",listed as a hit,[5],yes
same,listed as a hit,[6],yes
same,listed as a hit,[7],yes
"Histone H2B type 1-C/E/F/G/I, P62807",listed as a hit,[8],yes
"Large ribosomal subunit protein uL4, P36578",listed as a hit,[9],yes
"Large ribosomal subunit protein eL27, P61353",listed as a hit,[10],yes
